Experimental data reported in PubChem BioAssay (NCI).
About 83,000 compounds went through this panel and 20% of them were active in at least one assay; those are over-represented in the sample as a whole.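 Each cell line was grown in a 96-well plate and treated with one concentration of compound for 48 hours. Values below 10 were considered active.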 Calls of active or inactive are those of the source.

Tested on: HL-60(TB) leukemia
Assay: NCI-60 one-dose screen, 48 h (100 = growth as untreated, 0 = no growth, -100 = all killed)
Details: 10 µM unless noted

Row | SMILES | growth
1 | C=C1SC(=Nc2ccccc2Cl)N(C(=O)c2sc3ccccc3c2Cl)C1(C)C | 1.29% (active)
2 | CCCCC(=O)c1ccc(OC)cc1 | 92.6% (inactive)
3 | O=C(O)c1cccc([N+](=O)[O-])c1 | 107% (inactive)
4 | Cc1cccc(NC2=C(Cl)C(=O)c3nc(C)ccc3C2=O)c1 | -14.9% (active)
5 | COc1ccc(C(=O)/C=C/c2ccc(/C=C/c3cc(OC)c(OC)c(OC)c3)cc2)cc1 | 21.5% (inactive)
6 | O=C1/C(=C\c2cn(C(=O)c3ccc(Cl)cc3)c3ccccc23)c2ccccc2N1C(=O)c1ccc(Cl)cc1 | 54.2% (inactive)
7 | Cc1cc(/C=C/c2ccc3cc(N(C)C)ccc3[n+]2C)c(C)n1-c1ccccc1 | -26.1% (active)
8 | CCCn1c(N)c(C(=O)CNc2ccc(I)cc2)c(=O)[nH]c1=O | -5.9% (active)
9 | Cc1c(CC(=O)OCCO)cc(-c2ccc(Cl)cc2)n1-c1ccccc1 | 95.7% (inactive)
10 | Clc1ccc2c(c1)N(c1ncnc3ccc(-c4cnc5[nH]ccc5c4)cc13)CC2 | 16.3% (inactive)
11 | Clc1ccc([C@@H]2C[C@@H]3Cc4cc(Br)c5ccccc5c4N2O3)c(Cl)c1 | 54.3% (inactive)
12 | Cc1cc(C(=O)Nc2cc(Nc3ncccc3-c3ncnc4nc[nH]c34)ccc2F)cc(C(C)(C)C#N)c1 | 26.4% (inactive)
13 | CCOC(=O)c1c(C)oc2ncnc(Nc3ccc(C(=O)NCCc4ccccc4)cc3)c12 | 87.7% (inactive)
14 | O=C(N/N=C/c1c(Cl)cccc1Cl)c1cccc(Nc2ccnc(C(F)(F)F)c2)c1 | 98.3% (inactive)
15 | N[C@@H]1CCCN(c2c(/C=C3\SC(=O)NC3=O)cccc2-c2ccccc2)C1 | 26.5% (inactive)
16 | COc1ccc(C(=O)C2=CC(=O)C(=O)C2)cc1OC | 110% (inactive)
17 | COc1ccc(/C=C(\C#N)n2nnc3ccc(Cl)cc32)cc1 | 86.6% (inactive)
18 | CC(O)CN(CCO)CCN(CCO)CC(C)O (stereo not given) | 102% (inactive)
19 | Nc1nccc(OCCO)n1 | 88.5% (inactive)
20 | COc1cc2c(c(OC)c1OC)C(=O)CC(c1cccc(C(=O)Nc3ccccc3Br)c1)O2 (stereo not given) | 76.5% (inactive)

Row | SMILES | growth
21 | N[C@@H]1CCC[C@H]1NCCCCN1C(=O)c2cccc3cc([N+](=O)[O-])cc(c23)C1=O | 30.5% (inactive)
22 | N/C(=N\C(N)=N\c1nc2ccccc2s1)c1ccnc(Cl)c1 | 1.2% (active)
23 | COc1cc(/C=N/NC(=O)c2ccc(C(F)(F)F)nc2Nc2ccc(Cl)cc2C)ccc1O | 4.41% (active)
24 | CCCCOc1ccc(/C=N/Nc2cc(C)nc3ccc(Br)cc23)cc1 | 1.52% (active)
25 | CCC(=O)OCc1cccc(OC)c1 | 53.7% (inactive)
26 | C[C@@H](N)c1ccc(C(=O)Nc2ccnc3[nH]ccc23)cc1 | 67.5% (inactive)
27 | OC(c1cccc(C(F)(F)F)c1)c1cnccc1NC1CCCCC1 (stereo not given) | 45.3% (inactive)
28 | COc1c(O)cc2oc3cc(O)c(CC=C(C)C)c(O)c3c(=O)c2c1CC=C(C)C | 65.9% (inactive)
29 | C=C(C)[C@@H]1CC[C@]2(C(=O)O)CC[C@]3(C)[C@H](CC[C@@H]4[C@@]5(C)C[C@@H](CC#Cc6ccc(C(F)(F)F)cc6)[C@H](O)C(C)(C)[C@@H]5CC[C@]43C)[C@@H]12 | 7.01% (active)
30 | O=C(/C=C/c1ccc(O)c(O)c1)N1CCN(c2ccc(Cl)cc2)CC1 | 12.9% (inactive)
31 | CCCCCCCCCCCCSC1=CC(=O)C=CC1=O | -32.3% (active)
32 | ClC1=C(Cl)C(Cl)=C(Cl)C1=C/C=C/c1ccccc1 | -45.5% (active)
33 | COc1ccc2c(c1)[nH]c(=O)c1c3cccc(F)c3cn21 | 11.2% (inactive)
34 | CC1(/C=C/c2ccc(-c3ccccc3)cc2)CCn2cnc3ncnc(c32)N1O (stereo not given) | 2.02% (active)
35 | COC(=O)c1ccc2nc(-c3cc4ccccc4n3C)n(CCCCOc3cc4c(cc3OC)C(=O)N3CCC[C@H]3C=N4)c2c1 | -36.2% (active)
36 | CCNc1cc(S(=O)(=O)O)ccc1C | 93.8% (inactive)
37 | N#CC1=C(N)Oc2c(sc3c(F)cccc23)C1c1ccc(Cl)cc1 (stereo not given) | -6.14% (active)
38 | CCCCCC/C=N/Nc1ccc([N+](=O)[O-])cn1 | 62.5% (inactive)
39 | Nc1c(C(=O)Nc2cccc3ccccc23)sc2nc3c(cc12)CCCC3 | -11.1% (active)
40 | CCCSc1ccc2nc(NC(=O)OC)[nH]c2c1 | 7.7% (active)
